This is an account of results in PubChem BioAssay.

Activity calls are given as the source filed them.

Test [1] is described as follows: optical density shifts of acrAB sulA E. coli – strain DRC41, OD650, 48 h, E. coli filamentation inducer project, primary screen (AID 1152).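 Also: E. coli MC1000 strain DRC41 lacking acrAB efflux pump and sulA.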 The settings on record: higher = more signal, called active from +8 up or from −8 down.
Test [2] can be described thus: probe aLefty1 binding on compound microarray – biochemical, small-molecule microarray, 635/667 nm fluorescence, primary screen (AID 1153).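 Also: score merges spot fluorescence with signal-to-noise ratio from the scanned slide images.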 The settings on record: higher = more signal.
Test [3] in a line: plasmodial surface anion channel blockers, osmotic lysis – cell-based, P. falciparum Indochina, OD700, 1 h, primary screen (AID 1154). The settings on record: P. falciparum Indochina infected RBC osmotic lysis, higher = more signal, called active from +8 up or from −8 down.
The nature of test [4]: plasmodial surface anion channel blockers, osmotic lysis – cell-based, P. falciparum Indochina, OD700, 2 h, primary screen (AID 1155).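 Also: lysis reports solute entry through the parasite surface anion channel PSAC.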 The settings on record: P. falciparum Indochina infected erythrocytes, higher = more signal, called active from +8 up or from −8 down.
The nature of test [5]: changes in parasitized red cell lysis, either direction – P. falciparum Indochina, OD700, 3 h, PSAC antagonist project, primary screen (AID 1156). The settings on record: P. falciparum-infected erythrocytes, osmotic lysis, higher = more signal, called active from +8 up or from −8 down.
Test [6] is described as follows: plasmodial surface anion channel blockers, osmotic lysis – cell-based, P. falciparum Indochina, OD700, 18 h, primary screen (AID 1157). The settings on record: P. falciparum Indochina infected erythrocytes, osmotic lysis OD700, 18 h; higher = more signal, called active from +8 up or from −8 down.
Test [7] can be described thus: S6 kinase pathway phospho-S6 level changes – cell-based, A549, cytoblot, luminescence, serum-stimulated, primary screen (AID 1158).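 Also: serum-stimulated A549 lung adenocarcinoma cells; signal is phosphorylated S6 detected by cytoblot immunostaining with HRP secondary.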 The settings on record: 5 h, higher = more signal.
Test [8] has as its target NADPH oxidase 2 (Homo sapiens) (UniProt P04839). Description: compounds shifting NOX2 Amplex Red fluorescence – cell-based, HEK293-NOX2, PMA-stimulated, NOX inhibitor project, primary screen (AID 1159). Also: test concentration not given here. The settings on record: 45 min, higher = more signal, called active from +8 up or from −8 down.
Test [9] has as its target NADPH oxidase 4 (Homo sapiens) (UniProt Q9NPH5). The test can be described thus: compounds shifting NOX4 Amplex Red fluorescence – cell-based, HEK293-NOX4, tetracycline-induced, NOX inhibitor project, primary screen (AID 1160). The settings on record: HEK293-NOX4, Amplex Red H2O2 fluorescence, 45 min; higher = more signal, called active from +8 up or from −8 down.
In test [10] the target is NADPH oxidase 5 (Homo sapiens) (UniProt Q96PH1). The test can be described thus: compounds shifting NOX5 Amplex Red fluorescence – cell-based, HEK293-NOX5, NOX inhibitor project, primary screen (AID 1161). The settings on record: HEK293-NOX5, ionomycin, 45 min, higher = more signal.
Sequence of NADPH oxidase 5 (Homo sapiens) (Q96PH1 whole entry, looked up): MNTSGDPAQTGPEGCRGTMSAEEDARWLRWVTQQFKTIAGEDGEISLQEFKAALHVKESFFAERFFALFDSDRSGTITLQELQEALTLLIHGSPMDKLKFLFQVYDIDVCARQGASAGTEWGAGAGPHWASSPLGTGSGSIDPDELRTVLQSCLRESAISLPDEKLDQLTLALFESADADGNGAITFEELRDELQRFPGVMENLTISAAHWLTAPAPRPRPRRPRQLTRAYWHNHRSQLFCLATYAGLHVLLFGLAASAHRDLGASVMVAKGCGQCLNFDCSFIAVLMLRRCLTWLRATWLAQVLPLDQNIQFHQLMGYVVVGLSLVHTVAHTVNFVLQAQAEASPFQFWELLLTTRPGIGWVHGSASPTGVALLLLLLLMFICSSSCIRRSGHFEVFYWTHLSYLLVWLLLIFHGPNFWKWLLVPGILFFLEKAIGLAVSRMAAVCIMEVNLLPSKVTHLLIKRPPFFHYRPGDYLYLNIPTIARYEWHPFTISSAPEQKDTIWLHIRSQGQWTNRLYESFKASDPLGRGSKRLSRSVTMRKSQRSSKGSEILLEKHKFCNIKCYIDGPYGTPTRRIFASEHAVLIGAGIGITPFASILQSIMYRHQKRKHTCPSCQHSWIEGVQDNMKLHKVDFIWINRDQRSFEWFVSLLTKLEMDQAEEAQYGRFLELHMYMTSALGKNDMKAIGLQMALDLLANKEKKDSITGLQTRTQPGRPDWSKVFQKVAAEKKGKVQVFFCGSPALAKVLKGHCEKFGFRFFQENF
The nature of test [11]: compound effects on lung adenocarcinoma cell viability – A549, calcein-AM fluorescence, 48 h, basal, profiling panel (AID 1162). Also: test concentration not given here. The settings on record: higher = more signal.
The nature of test [12]: compound effects on differentiated 3T3-L1 adipocyte viability – cell-based, 3T3-L1 adipocytes, calcein-AM fluorescence, 48 h, basal, profiling panel (AID 1163). Also: test concentration not given here. The settings on record: 3T3-L1 adipocytes viability, higher = more signal.
The nature of test [13]: compound effects on hepatocellular carcinoma cell viability – HepG2, calcein-AM fluorescence, 48 h, basal, profiling panel (AID 1164). Also: test concentration not given here. The settings on record: higher = more signal.
Test [14] is described as follows: compound effects on multiple myeloma cell viability – MM1S, calcein-AM fluorescence, 48 h, basal, profiling panel (AID 1165).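 Also: viability of MM1S multiple myeloma cells under basal unstimulated conditions; test concentration not given here.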 The settings on record: higher = more signal.
Test [15] in a line: calcein-AM signal in unstimulated myeloma cells – cell-based, calcein-AM fluorescence, 48 h, PK04 Diversity Set, profiling panel (AID 1166).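 Also: cells grown under basal conditions without added stimulus; test concentration not given here.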 The settings on record: RPMI8226 myeloma viability, higher = more signal.
Test [16] can be described thus: JC-1 mitochondrial signal, unstimulated HepG2 cells – cell-based, JC-1 fluorescence, 24 h, 100 nL compound, profiling panel (AID 1167). Also: test concentration not given here. The settings on record: HepG2 mitochondrial potential, higher = more signal.
Test [17] in a line: JC-1 mitochondrial signal, unstimulated adipocytes – cell-based, JC-1 fluorescence, 3T3-L1 adipocytes, 24 h, 100 nL compound, profiling panel (AID 1168). Also: test concentration not given here. The settings on record: JC-1 mitochondrial fluorescence, higher = more signal, called active from +8 up or from −8 down.
Test [18] is described as follows: JC-1 mitochondrial signal, unstimulated myeloma cells – cell-based, JC-1 fluorescence, RPMI8226, 24 h, 100 nL compound, profiling panel (AID 1169). Also: test concentration not given here. The settings on record: JC-1 mitochondrial potential fluorescence, higher = more signal.
Test [19] is described as follows: JC-1 mitochondrial signal, unstimulated MM1S myeloma – cell-based, JC-1 fluorescence, 24 h, 100 nL compound, profiling panel (AID 1170). Also: test concentration not given here. The settings on record: MM1S mitochondrial potential, higher = more signal.
The nature of test [20]: resazurin metabolic signal in A549 cells – cell-based, resazurin fluorescence, 24 h, PK04 Diversity Set, profiling panel (AID 1171). Also: test concentration not given here. The settings on record: A549 viability, higher = more signal, called active from +8 up or from −8 down. (In general: Resazurin is reduced to fluorescent resorufin, in cell work by metabolically active cells.)

Sequence of NADPH oxidase 4 (Homo sapiens) (Q9NPH5 whole entry, looked up): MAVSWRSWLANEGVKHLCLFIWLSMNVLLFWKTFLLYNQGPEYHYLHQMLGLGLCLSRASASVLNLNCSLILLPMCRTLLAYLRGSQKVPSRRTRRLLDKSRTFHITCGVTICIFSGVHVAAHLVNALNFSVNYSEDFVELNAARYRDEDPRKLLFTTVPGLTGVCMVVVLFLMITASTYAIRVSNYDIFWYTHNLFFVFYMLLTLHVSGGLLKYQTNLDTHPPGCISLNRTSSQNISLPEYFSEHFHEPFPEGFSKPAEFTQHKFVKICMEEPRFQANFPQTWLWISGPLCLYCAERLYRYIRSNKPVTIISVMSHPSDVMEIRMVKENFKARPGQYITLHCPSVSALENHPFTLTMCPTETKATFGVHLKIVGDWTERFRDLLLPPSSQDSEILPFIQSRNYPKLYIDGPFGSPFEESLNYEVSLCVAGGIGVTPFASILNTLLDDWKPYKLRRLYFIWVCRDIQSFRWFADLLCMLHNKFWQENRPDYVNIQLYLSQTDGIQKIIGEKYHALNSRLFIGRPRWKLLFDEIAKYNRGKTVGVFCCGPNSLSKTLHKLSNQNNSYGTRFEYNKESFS
Sequence of NADPH oxidase 2 (Homo sapiens) (P04839 whole entry, looked up): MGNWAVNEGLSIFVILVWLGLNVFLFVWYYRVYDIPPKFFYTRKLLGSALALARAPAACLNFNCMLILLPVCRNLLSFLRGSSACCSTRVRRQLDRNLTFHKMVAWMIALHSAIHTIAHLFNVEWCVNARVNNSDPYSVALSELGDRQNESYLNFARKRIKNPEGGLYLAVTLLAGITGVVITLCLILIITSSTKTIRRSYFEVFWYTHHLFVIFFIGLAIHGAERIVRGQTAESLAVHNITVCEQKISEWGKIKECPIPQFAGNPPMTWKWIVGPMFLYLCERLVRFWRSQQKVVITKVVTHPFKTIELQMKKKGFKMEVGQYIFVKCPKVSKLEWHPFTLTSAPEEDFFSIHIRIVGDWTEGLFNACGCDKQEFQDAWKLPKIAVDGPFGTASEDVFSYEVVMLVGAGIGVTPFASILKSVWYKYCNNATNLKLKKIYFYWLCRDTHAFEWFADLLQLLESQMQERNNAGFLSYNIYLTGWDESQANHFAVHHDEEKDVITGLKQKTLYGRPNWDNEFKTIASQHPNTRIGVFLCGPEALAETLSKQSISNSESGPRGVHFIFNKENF

Regarding `CC(=O)c1ccc(C(O)C2C=CC3C(=O)N(C)C(=O)C3N2NC(=O)OC(C)(C)C)cc1` (stereo not given), the z-score in [1] was -1.33 (inactive); in test [3], 1.24 (inactive); in test [4], 0.957 (inactive); in test [5], 0.0395 (inactive); in [6], 0.95 (inactive); in [7], -1.51. Further, the z-score in test [8] is -0.455 (inactive); in [9], -1.57 (inactive); in test [10], -1.01; in test [11], -1.02; in [12], -0.701; in [13], -0.831. Further, the z-score in test [14] was -0.682; in [15] it was -0.193; in [16], -1.29; in test [17], -0.82 (inactive); in test [18], -0.539; in test [19] it was 0.485. Moreover, in [20], the z-score is -0.659 (inactive). Further, the composite z-score in test [2] came out at 0.186.

Take `Cc1ccc(S[C@]2(C(=O)NC3CC3)CC(=O)N(Cc3cc(C(F)(F)F)cc(C(F)(F)F)c3)[C@@H]2c2ccc(CO)cc2I)cc1`: the z-score is 0.147 (inactive) in [1]; 5.58 (inactive) in test [3]; 0.774 (inactive) in test [4]; 0.231 (inactive) in [5]; 0.229 (inactive) in [6]; -0.185 in [7]. Also, the z-score in test [8] was 1.52 (inactive); in test [9] it was -1.62 (inactive); in test [10], 1.14; in test [11], -0.155; in test [12] it was -0.136; in [13], 0.311. In addition, the z-score in test [14] is -2.53; in test [15], -1.81; in test [16] it was -0.9; in test [17], -0.373 (inactive); in [18], -0.921; in test [19], -2.03. Further, the z-score in test [20] was 0.851 (inactive). This compound also displayed a composite z-score in test [2] of -0.625.

In the case of `C=C(COC)/C(=C/C[C@H](OC(=O)c1ccncc1)c1cccc(OCCO)c1)c1cnc2ccccc2c1`, the z-score is -0.223 (inactive) in [1]; 9.54 (active) in test [3]; 0.936 (inactive) in test [4]; 0.426 (inactive) in test [5]; 0.431 (inactive) in [6]; 0.231 in test [7]. Also, the z-score was -0.0605 (inactive) in test [8]; 0.24 (inactive) in test [9]; -0.3 in test [10]; -0.0119 in [11]; 0.222 in [12]; 0.596 in test [13]. Moreover, the z-score in [14] was -2.77; in test [15], -0.0229; in test [16], 0.327; in test [17], -0.0487 (inactive); in test [18], 0.568; in test [19], -0.704. For the same compound, the z-score in [20] was 0.251 (inactive). In test [2], this compound registered a composite z-score of 0.317.

With `Cc1ccc(S(=O)(=O)N2[C@@H](c3ccccc3)C(C(=O)O)=CC[C@H]2c2ccc(C#N)cc2)cc1`, the z-score in test [1] is -1.22 (inactive); in test [3], 4.02 (inactive); in test [4], 1.42 (inactive); in test [5], 1.6 (inactive); in test [6] it was 0.559 (inactive); in test [7] it was -0.316. The z-score was -0.229 (inactive) in test [8]; -1.62 (inactive) in [9]; -1.54 in test [10]; -0.283 in test [11]; -0.287 in [12]; -0.187 in [13]. Further, the z-score in test [14] is -0.44; in [15], -0.471; in test [16], -0.556; in test [17], -0.633 (inactive); in test [18], -0.748; in test [19], 0.226. For the same compound, the z-score in [20] is -0.748 (inactive). This compound also registered a composite z-score in [2] of 0.114.

Take `NCCCC[C@@H]1NC(=O)[C@H]2C[C@@H](C(=O)O)[C@@H](c3cccc(OCCO)c3)N2C1=O`: the z-score in test [1] was -1.23 (inactive); in test [3], -1.87 (inactive); in test [4] it was -0.195 (inactive); in test [5], 0.452 (inactive); in test [6], 0.253 (inactive); in [7], -0.993. The z-score is 2.14 (inactive) in test [8]; 0.834 (inactive) in test [9]; 0.415 in test [10]; -0.917 in test [11]; -0.61 in test [12]; 0.274 in test [13]. Further, the z-score in test [14] is -1.81; in test [15] it was 0.0324; in test [16], -2.23; in [17], 0.0425 (inactive); in test [18], -0.392; in test [19], -0.658. In test [20], the z-score is 0.506 (inactive). Besides, the composite z-score in test [2] is 0.951.

Regarding `CCCCNC(=O)c1ccc(C#C[Si](C)(C)C)c(OC(C)=O)c1`, the z-score in test [1] was 0.151 (inactive); in test [3], 12.3 (active); in test [4] it was 1.64 (inactive); in [5], 1.67 (inactive); in [6] it was 0.672 (inactive); in test [7] it was 0.726. For the same compound, the z-score in [8] is 1.8 (inactive); in test [9] it was 0.194 (inactive); in test [10] it was 0.0648; in [11] it was -0.507; in [12], 0.477; in [13], -0.484. The z-score is 0.131 in test [14]; -1.13 in test [15]; -1.12 in test [16]; -0.538 (inactive) in test [17]; -0.215 in [18]; -0.601 in test [19]. Moreover, in [20], the z-score was -0.389 (inactive). The compound also displayed a composite z-score in [2] of -0.0032.

On to `C=CCC(OC(C)=O)[C@@H]1[C@@H](N(Cc2cccc3ccccc23)C(=O)c2ccc(C)cc2)c2cc(OCCCO)ccc2N1C(=O)c1ccc2ccccc2n1` (stereo not given in full), for which the z-score was 2.18 (inactive) in test [1]; 1.83 (inactive) in test [3]; -0.623 (inactive) in test [4]; -1.16 (inactive) in test [5]; -1.37 (inactive) in test [6]; 1.62 in [7]. The z-score is -0.604 (inactive) in [8]; 0.807 (inactive) in [9]; 2.44 in test [10]; 0.375 in test [11]; 0.694 in [12]; 1.14 in test [13]. In addition, the z-score in [14] was 0.823; in test [15] it was -0.473; in [16] it was 2.11; in test [17], 0.199 (inactive); in test [18], 0.187; in test [19], -1.25. Besides, the z-score in test [20] is 0.34 (inactive). The compound further had a composite z-score in [2] of 0.0009.

With `CC(C)C[C@@H]1NC(=O)[C@H]2C[C@@H](C(=O)NCCCCCCNC(=O)CS)[C@@H](c3ccc(O)cc3)N2C1=O`, the z-score in test [1] is 0.13 (inactive); in test [3], 7.66 (inactive); in test [4] it was 0.64 (inactive); in test [5], 1.4 (inactive); in test [6], -0.0166 (inactive); in test [7] it was 0.795. The z-score in test [8] is 1.64 (inactive); in [9], 0.633 (inactive); in [10] it was 0.755; in [11], -0.889; in test [12], 0.197; in test [13], -0.301. The z-score in test [14] was -0.397; in [15], 0.266; in test [16], -1.74; in [17], 0.193 (inactive); in test [18], 0.486; in [19], -5.59e-05. Further, the z-score in [20] is 0.0225 (inactive). Besides, in [2], the composite z-score was -0.0603.

Turning to `CCCCN1CC=CC23O[C@@H]4/C=C\CCC(C)OC(=O)C4[C@H]2C(=O)N(C(C)CO)[C@@H]3C1=O` (stereo not given in full), the z-score in test [1] was 0.0581 (inactive); in test [3], 1.82 (inactive); in test [4], -0.0918 (inactive); in test [5], 1.19 (inactive); in test [6] it was 0.16 (inactive); in test [7] it was -0.0969. In addition, the z-score in test [8] was 0.809 (inactive); in test [9], -0.42 (inactive); in test [10], 1.27; in test [11] it was -0.425; in test [12], -0.708; in [13] it was 0.201. For the same compound, the z-score in test [14] is 0.646; in test [15], -0.474; in [16], -0.318; in [17], -0.382 (inactive); in test [18], -0.726; in [19] it was -1.13. The z-score in test [20] was -0.016 (inactive). The composite z-score in test [2] is -0.331.
